Results on 40 compounds are retold here after PubChem BioAssay (NCI).

Each structure is given as a SMILES string. Where “and” joins values, the source holds several entries; their conditions need not be identical. Equal entries are not always repeated. The panel holds about 83,000 compounds, 20% with a hit somewhere; the sample as a whole holds those more often.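 Values shown are percent growth following 48 h exposure of cells in 96-well plates to a single concentration of compound; below 10 was considered active.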 Unmarked numbers belong to inactive results. Calls of active or inactive are those of the source.

The test system of the test is MDA-MB-468 breast. As to the kind of experiment: NCI-60 one-dose screen, 48 h (100 = growth as untreated, 0 = no growth, -100 = all killed). The following applies: 10 µM unless noted.
`O=C(N/N=C/c1ccc(N(CCCl)CCCl)cc1)c1cc(=O)[nH]c(=O)[nH]1`: the growth is -0.0833% (active). Next, `CCCCCCCCCCCC1CCCC(C)N1` (stereo not given): 73.3%.

As to `C[C@]12CCc3nc(Nc4ccccc4F)sc3C1=CC[C@@H]1[C@@H]2CC[C@]2(C)C(=O)CC[C@@H]12`, the growth was 23.7%. Next, `COc1ccn(C)c(=O)c1C#N`: 102%; `O=C1CC2(CC3(Cl)C(Cl)=C(Cl)C2(Cl)C3(Cl)Cl)C(=O)O1` (stereo not given): 105%; `O=C1NC2(CCNCC2)Nc2ccccc21`: 98.8%. Under `CC[C@H](C)[C@H](NC(=O)[C@H]1CCCCN1C)C(=O)N(C)[C@H](C(=O)NC12CC(C(=O)N[C@@H](Cc3ccccc3)C[C@H](C)C(=O)OC)(C1)C2)C(C)C` stands 116%. Under `c1ccc(CSC(c2ccccc2)c2ccccc2)cc1` stands 124%; under `NC(=O)Oc1cc(OC(N)=O)cc(N(CCCl)CCCl)c1`, 29.9%. On to `N#C[Se]CCN1C(=O)c2ccccc2C1=O`, for which the growth was 20.4%. Regarding `CC(=O)/C=C/c1ccc2c(c1)OCO2`, the growth is 96.6%. Under `CC(=O)Nc1ccc(NC(=O)c2ccc([As](O)O)cc2)cc1` stands 92.5%; under `COc1ccc(N)cc1N`, 101%; under `CC(=O)ONc1ccc([N+](=O)[O-])c(C(F)(F)F)c1`, 118%. Next, `CCOC(=O)C(Cc1ccc(N(CCCl)CCCl)cc1)NC(=O)C(CC(C)C)NC(C)=O` (stereo not given): -45.6% (active). Next, `COC(=O)[C@@H](C)C[C@H](Cc1ccccc1)NC(=O)c1nc([C@@H](C[C@H](C(C)C)N(C)C(=O)[C@@H](NC(=O)[C@H]2CCCN2C)C(C)C)OC(C)=O)sc1C`: 1.81% (active); `Cc1cc(NC(=O)CCc2ccc(N3C(N)=NC(N)=NC3(C)C)cc2)ccc1S(=O)(=O)F`: 32.4%; `COC1CC2C=C(C)/C=C/C=C/C(=O)NC(c3ccccc3)C/C=C/CCC(O)CC(=O)C2=C1O` (stereo not given): -50.7% (active).

For `Clc1cccc(N2COOC3(OOC2)C2CC4CC(C2)CC3C4)c1`, the growth was 77.7%. Turning to `C[Se]C(=O)c1ccccc1OC(C)=O`, the growth was 45%.

For the compound `CC1=C(C)C(=O)O[C@@H]([C@](C)(O)[C@]2(O)CC[C@@]3(O)[C@@H]4C[C@H]5O[C@]56CC=CC(=O)[C@]6(C)[C@H]4CC[C@]23C)C1`, the growth is -26.3% (active). Under `COc1cc(C2C3=C(CCCC3=O)N(CCO)c3cc4c(cc32)CCC4)cc(OC)c1OC` (stereo not given) stands 93.8%. For the compound `CC1(C)CN=C(NN=C(/C=C/c2ccc(C(F)(F)F)cc2)/C=C/c2ccc(C(F)(F)F)cc2)NC1`, the growth is -84% (active).

As for `NC(Cc1ccc(O)cc1)C(=O)N/N=C/c1ccc(N(CCCl)CCCl)cc1` (stereo not given), the growth is 19.7%. Next, `CCOP(=O)(Nc1ccc2c(c1)/C(=N/NC(N)=S)c1ccccc1-2)OCC`: 86%; `S=P(SP(=S)(c1ccccc1)c1ccccc1)(c1ccccc1)c1ccccc1`: 101%. Under `COc1cc(C=C2c3ccccc3C(=O)c3ccccc32)ccc1OCCCCOc1cc2c(cc1OC)C(=O)N1CCCC1C=N2` (stereo not given) stands -75.4% (active); under `CC(/C=N/N=C(N)N)=N/N=C(N)N`, 93.9%. On to `CC(CO)NC1CCCCC1` (stereo not given), for which the growth was 107%.

As for `N#CCC(=O)c1ccccc1`, the growth is 6.35% (active). Next, `CN1C(=O)[C@]23SSC1(C)C(=O)N2[C@H]1Nc2ccccc2C1([C@@]12c4ccccc4N[C@@H]1N1C(=O)C4(C)SS[C@]1(C(=O)N4C)[C@H]2O)[C@@H]3O` (stereo not given in full): -88.9% (active). As to `Oc1ccc(O)c2c1C1(Cl)C(Cl)=C(Cl)C2(Cl)C1(Cl)Cl`, the growth is 4.54% (active). Under `NC(=O)c1c(Br)c(Br)c(Br)c(Br)c1C(=O)O` (tested in a mixture with another compound) stands 93.7% and 101%; under `CC(Oc1ccc(-c2ccccc2)cc1)C(=O)O` (stereo not given), 94.4%. Next, `COC(=O)[C@@H](C)C[C@H](Cc1ccccc1)NC(=O)c1csc([C@@H](C[C@H](C(C)C)N(C)C(=O)[C@@H](NC(=O)[C@H]2CCCCN2C)C2CCCCC2)OC(C)=O)n1`: -8.49% (active); `COC(=O)[C@]12CCC(C)(C)C[C@H]1[C@H]1C(=O)C[C@@H]3[C@@]4(C)C[C@@]5(CC(C)(C)[C@@H]4CC[C@@]3(C)[C@]1(C)CC2)OO[C@@](C)(C(F)(F)F)O5`: 84.5%. Under `CC[C@H](C)[C@H]1O[C@]2(C=C[C@@H]1C)C[C@@H]1C[C@@H](C/C=C(\C)[C@@H](O[C@H]3C[C@H](OC)[C@@H](O[C@H]4C[C@H](OC)[C@@H](NC)[C@H](C)O4)[C@H](C)O3)[C@@H](C)/C=C/C=C3\CO[C@@H]4[C@H](O)C(C)=C[C@@H](C(=O)O1)[C@]34O)O2` stands -68.8% (active); under `CN(CCF)/N=N/c1nc[nH]c1C(N)=O`, 26.7%; under `NC(=O)c1cc([N+](=O)[O-])c(Cl)c([N+](=O)[O-])c1`, 19.8%. As to `C/C(=C\c1ccn(-c2ccc(N)c(C(F)(F)F)c2)n1)[C@@H]1C[C@@H]2O[C@]2(C)CCC[C@H](C)[C@H](O)[C@@H](C)C(=O)C(C)(C)[C@@H](O)CC(=O)O1`, the growth was 4.12% (active).
